Rows were chosen to be rich in hits. Some 0.92% of all compounds tested hit in one or more screens of this group.
RecA intein inh: inhibitors of M. tuberculosis RecA intein splicing | P9WHJ3 | cell-free RecA intein splicing, fluorescence | inhibition, % (concentration not given with the values) | actives 0.75% (n = 290,000) | AID 2221; in the data active = inhibition above about 30%
Rv3671c inh: inhibits the M. tuberculosis serine protease Rv3671c | inhibition, % at 5.96 µM | actives 0.048% (n = 320,000) | AID 2606; in the data active = inhibition above about 38%;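 also: extracellular domain of Rv3671c used as enzyme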
Target sequence (P9WHR9 whole entry, looked up, the tested form may be a part): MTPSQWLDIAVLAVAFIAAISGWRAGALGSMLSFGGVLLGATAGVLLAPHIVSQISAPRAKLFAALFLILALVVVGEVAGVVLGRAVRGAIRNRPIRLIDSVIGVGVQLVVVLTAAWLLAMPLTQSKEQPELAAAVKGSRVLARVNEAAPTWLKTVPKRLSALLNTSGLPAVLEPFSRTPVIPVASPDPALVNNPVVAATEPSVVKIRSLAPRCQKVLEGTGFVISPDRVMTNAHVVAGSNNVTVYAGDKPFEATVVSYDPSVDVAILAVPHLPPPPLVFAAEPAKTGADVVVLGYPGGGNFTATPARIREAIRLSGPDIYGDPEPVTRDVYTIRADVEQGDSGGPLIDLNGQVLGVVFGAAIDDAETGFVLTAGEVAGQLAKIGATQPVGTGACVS
Mtb hypoxia rep: Mtb hypoxia fluorescent reporter inhibition; fluorescence inhibition, % (no concentration beside the values); AID 1159583; actives 0.1% (n = 300,000); M. tuberculosis hypoxia-regulated fluorescent reporter, fluorescence; in the data active = fluorescence inhibition mostly above about 23%, no sharp cut-off; inactive = mostly below about 17%
Mtb UGM inh: blocks M. tuberculosis UGM enzyme; P9WIQ1; purified UGM, fluorescence polarization probe displacement; inhibition, % at 10 µM; actives 0.06% (n = 320,000); AID 504406; in the data active = inhibition above about 10%, passing the limit was not always enough
FadD28 binding: M. tuberculosis FadD28 bisubstrate binding inhibition | FadD28 bisubstrate probe binding, fluorescence polarization | inhibition, % at 12.5 µM | actives 0.22% (n = 360,000) | AID 588549; in the data active = inhibition above about 8.5%, passing the limit was not always enough
GFP chromophore: counter-screen: blocks GFP chromophore formation | shares compounds with RecA intein inh | cell-free GFP chromophore formation, fluorescence | EC50, µM | actives 83% (n = 2,100) | AID 434968; call rule not given here
Large screens that a line does not name were inactive (follow-up assays come after a bar, where shown).

CC(O)Cc1cn(CC(=O)NCCCCCCCCCCC(=O)N2CCNCC2)nn1 (stereo not given)	none (no result: RecA intein inh, Rv3671c inh, Mtb UGM inh, FadD28 binding)
O=C(/C=C/c1ccc(O)cc1)c1ccccc1	none (not shown: Mtb hypoxia rep)
O=C1C(Nc2ccccc2)=CC(=NS(=O)(=O)c2cccs2)c2ccccc21	none (no result: RecA intein inh, Rv3671c inh, Mtb UGM inh, FadD28 binding)
COc1ccc(Cc2nccc3cc(OC)c(OC)cc23)cc1OC	RecA intein inh 92.9 | GFP chromophore 7.3
CCN(CC)CCOc1ccc(Br)cc1	none
O=c1cc(-c2ccc(Br)cc2)[nH][nH]1	RecA intein inh 97 | GFP chromophore 3.7
O=S(=O)(c1ccc(C2CCCCC2)cc1)N1CCOCC1	none
O=C(/C=C/c1ccc(O)cc1)c1ccc(NC2=C(N3CCCCC3)C(=O)c3ccccc3C2=O)cc1	RecA intein inh 57 | GFP chromophore 6.1
c1ccc(CN2CN=C(Nc3nc4ccccc4s3)NC2)cc1	none
O=C1NN(c2ccccc2)C(=O)C1=Cc1ccccc1O	none (no result: RecA intein inh, Rv3671c inh, Mtb hypoxia rep, Mtb UGM inh)
O=C(Cn1c(=O)oc2ccccc21)Nc1nc(-c2ccccc2)cs1	none
O=C(O)c1cccc(NC(=S)NC(NC(=O)c2cccc([N+](=O)[O-])c2)C(Cl)(Cl)Cl)c1 (stereo not given)	none
Oc1cccc(Nc2nc(-c3ccccc3Cl)nc3ccccc23)c1	RecA intein inh 35 (no result: Mtb hypoxia rep) | GFP chromophore inactive
Cc1cc(C)cc(Oc2coc3cc(OC(=O)c4cccs4)ccc3c2=O)c1	RecA intein inh 33.6 | GFP chromophore inactive
Cc1cccc(N2C(=O)C(=CN3CCN(C(=O)c4ccco4)CC3)C(=O)NC2=S)c1	none (no result: RecA intein inh, Rv3671c inh, Mtb UGM inh, FadD28 binding)
O=C1C=C(Nc2ccccc2O)c2ccccc2C1=O	RecA intein inh 95.5 | GFP chromophore inactive
CCCCn1[nH]c(-c2ccccc2)cc1=O	RecA intein inh 97 | GFP chromophore 2.8
Cc1oc2c(c1C(=O)N1CCC(C)CC1)C(=O)c1ccccc1C2=O	RecA intein inh 79 (no result: FadD28 binding) | GFP chromophore 8.5
COC(=O)c1ccc(C(c2c(C)[nH][nH]c2=O)c2c(C)[nH][nH]c2=O)cc1	RecA intein inh 94.6 | GFP chromophore 1.42
CCOc1ccccc1Oc1coc2cc(OC(=O)c3ccco3)ccc2c1=O	RecA intein inh 33.3 | GFP chromophore inactive
COc1ccc(-c2oc(N=CN3CCOCC3)c(C#N)c2-c2ccc(OC)cc2)cc1	none (no result: RecA intein inh, Rv3671c inh, Mtb UGM inh, FadD28 binding)
N#CC1(C#N)CC(C=O)=C(N)C1(C#N)CC(=O)C12CC3CC(CC(C3)C1)C2 (stereo not given)	RecA intein inh 41.1 | GFP chromophore 19.2
O=C(Oc1ccccc1C(=O)Nc1ccccc1)c1ccccc1Br	RecA intein inh 54.2 | GFP chromophore 35.9
CS(=O)(=O)c1ccc(C(=O)Nc2ccc(N3CCOCC3)cc2)c(Cl)c1	none
O=C(O)COc1ccccc1C=NNC(=O)C(=Cc1ccc2c(c1)OCO2)NC(=O)c1ccccc1	none (no result: RecA intein inh, Rv3671c inh, Mtb UGM inh, FadD28 binding)
CCCCN1CC(=O)N2C3c4ccccc4OCC3C(c3ccccc3)[C@]2(C)C1=O (stereo not given in full)	none (no result: RecA intein inh, Rv3671c inh, Mtb UGM inh, FadD28 binding)
COc1ccc(Cc2c3cc(OC)c(OC)cc3cc[n+]2C)cc1OC	none (no result: Mtb hypoxia rep)
Cc1[nH]n(-c2ccccc2)c(=O)c1Sc1ccc(Cl)cc1	RecA intein inh 57.3 | GFP chromophore 20
Cc1[nH][nH]c(=O)c1C(c1ccc(Cl)cc1)c1c(C)[nH][nH]c1=O	RecA intein inh 98.0 | GFP chromophore 1.26
CC(C)c1ccc(S(=O)(=O)/N=C2\C=C(NS(=O)(=O)c3ccccc3)C(=O)c3ccccc32)cc1	RecA intein inh 45 | GFP chromophore 6.7
CC1=NN(c2ccccc2)C(=O)/C1=C/c1cccs1	RecA intein inh 85 | GFP chromophore 6
Cc1ccc(C)c(S(=O)(=O)/N=C2\C=C(NS(=O)(=O)c3ccccc3)C(=O)c3ccccc32)c1	RecA intein inh 75 (no result: Mtb hypoxia rep) | GFP chromophore 5.4
CC1CCN(C(=O)c2ccc3c(c2)C(=O)c2ccccc2-3)CC1	none (no result: RecA intein inh, Rv3671c inh, Mtb hypoxia rep, Mtb UGM inh)
C/C(CC(=O)Nc1ccc(Cl)cn1)=N\NC(=O)Cc1cccs1	RecA intein inh 62 (no result: Mtb hypoxia rep) | GFP chromophore 37
CCOC(=O)c1c(NC(=S)N2CCOCC2)sc2c1CCN(C(=O)OCC)C2	RecA intein inh 39.4 (no result: Mtb hypoxia rep) | GFP chromophore 33.2
COc1ccc(/C=C2/C(=O)N(c3cccc(F)c3)N=C2C)c(OC)c1	RecA intein inh 46.1 | GFP chromophore inactive
CCc1cc(=O)n2c([nH]c3ccccc32)c1C#N	none
O=c1cccc(-c2ccccc2)[nH]1	none
Cc1cccc(Nc2nc(NCc3ccco3)c3ccccc3n2)c1	RecA intein inh 33 | GFP chromophore 15
Cc1cc(O)c(C(C[N+](=O)[O-])c2ccc(Cl)cc2)c(=O)o1 (stereo not given)	none (no result: Mtb hypoxia rep)
C(=Nn1cnnc1)c1ccc(OCc2ccccc2)cc1	none (no result: RecA intein inh, Rv3671c inh, Mtb UGM inh, FadD28 binding)
O=C1CCCC2Cc3[nH]c4c(Cl)ccc(Cl)c4c3C3CCN1C23 (stereo not given)	none (no result: RecA intein inh, Rv3671c inh, Mtb UGM inh, FadD28 binding)
CCCc1cc(=O)n2[nH]c(-c3ccccc3)cc2n1	none (no result: Mtb hypoxia rep)
O=C1C=C(Nc2ccc(F)cc2)c2ccccc2C1=O	none (not shown: RecA intein inh, Mtb hypoxia rep)
O=c1ccc(Br)c[nH]1	none
COc1ccc(S(=O)(=O)Nc2cc(C(C)C)c(O)cc2C)cc1	none
O=C(Cc1cc(=O)[nH][nH]1)N/N=C/c1c(F)cccc1Cl	RecA intein inh 95.2 (no result: Mtb hypoxia rep) | GFP chromophore 7.87
CC1=NN(c2ccccc2)C(=O)/C1=C/c1ccc(Cl)cc1	RecA intein inh 85 (no result: Rv3671c inh) | GFP chromophore 3.2
COc1cc(OC)cc(C(=O)N/N=C(\C)CC(=O)Nc2ccccn2)c1	RecA intein inh 56 (no result: Mtb hypoxia rep) | GFP chromophore 24
O=C(Cn1cnc([N+](=O)[O-])n1)NN=Cc1cc(Cl)ccc1O	none (no result: RecA intein inh, Rv3671c inh, Mtb UGM inh, FadD28 binding)
O=c1cc(-c2ccc(C3CCCCC3)cc2)[nH][nH]1	RecA intein inh 76 | GFP chromophore 1.9
c1cncc(CNc2ncnc3sc4c(c23)CCCC4)c1	RecA intein inh 36 | GFP chromophore inactive
CCOC(=O)C1C2COc3cc(OC)ccc3C2N2C(=O)N(c3ccc(OC)cc3)C(=O)[C@@]12C (stereo not given in full)	none (no result: RecA intein inh, Rv3671c inh, Mtb UGM inh, FadD28 binding)
CS(=O)(=O)c1ncc(Cl)c(C(=O)Nc2ccc(OC(F)F)cc2)n1	RecA intein inh 79 (no result: Mtb hypoxia rep) | GFP chromophore 11
Cn1cc(C=Nn2cnc3sc4c(c3c2=O)CCCC4)c2ccccc21	none (no result: RecA intein inh, Rv3671c inh, Mtb UGM inh, FadD28 binding)
CCOC(=O)C1CCN(C(=O)c2c(C)oc3c2C(=O)c2ccccc2C3=O)CC1	RecA intein inh 69 | GFP chromophore 4.7
O=C(O)C=CC(=O)NCCC1=CCCCC1	none (no result: RecA intein inh, Rv3671c inh, Mtb UGM inh, FadD28 binding)
O=C1C=C(c2ccc(Oc3ccccc3)cc2)CC(c2ccc(Cl)cc2)C1 (stereo not given)	none (no result: RecA intein inh, Rv3671c inh, Mtb UGM inh, FadD28 binding)
O=C(CCCC(=O)Nc1ccccc1Br)NN=Cc1c(F)cccc1Cl	none (no result: RecA intein inh, Rv3671c inh, Mtb UGM inh, FadD28 binding)
O=C(NCc1cccnc1)/C(=C\c1ccc(-c2ccc(Br)cc2)o1)S(=O)(=O)c1ccccc1	RecA intein inh 51.4 (no result: Mtb hypoxia rep) | GFP chromophore 29.4
O=C(CNS(=O)(=O)c1ccc([N+](=O)[O-])cc1)NN=Cc1ccc(O)cc1O	none (no result: RecA intein inh, Rv3671c inh, Mtb UGM inh, FadD28 binding)
CC(=NNC(=O)C1CC1)c1ccc(N2CCOCC2)cc1	none (no result: RecA intein inh, Rv3671c inh, Mtb UGM inh, FadD28 binding)
O=C(COc1ccccc1C(=O)Nc1ccccc1)c1ccc(Br)cc1	none
O=C(O)c1ccc(N2C(=O)/C(=C/c3ccc(-c4ccc([N+](=O)[O-])cc4)o3)C=C2c2ccccc2)cc1	RecA intein inh 32.2 (no result: Mtb hypoxia rep) | GFP chromophore inactive

From PubChem
